Data as given in PubChem BioAssay (NCATS).
Several values for one entry are separate records, joined by “and”; a condition that tells them apart may be missing. Equal values may be shown once. Records with an inconclusive call do not appear. Where a call stands in place of a potency, no number is given. A number with no mark means an inactive call. Activity calls are given as the source filed them. Calls come from the whole dose curve; as a rule, active = well fitted inhibition curve with a large enough effect; inconclusive = small, poorly fitted or top-dose-only effect; inactive = flat fitted curve, though single readings scatter.

Columns and labels:
CRL-7250 = normal cell line; assay: Cytotoxic Profiling of Annotated Libraries Using Quantitative High-Throughput Screening (AID 1296008); details: Five cell lines viability, CellTiter-Glo ATP luminescence, 48-72 h; max response: hits give low values; note: potency is the fitted concentration of half-maximal effect
How it was run: (§1)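 Cells exposed to compounds for 48 or 72 hr at 37 degrees Celsius. Viability read as ATP-coupled luminescence with CellTiter-Glo after 10 min at room temperature.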

HEK293 = assay: as above; details: Five cell lines viability, CellTiter-Glo ATP luminescence, 48-72 h; max response: hits give low values
How it was run: as §1

HaCat [1] = assay: as above; details: Five cell lines viability, CellTiter-Glo ATP luminescence, 48-72 h; max response: hits give low values
How it was run: as §1

NIH3T3 = assay: as above; details: Five cell lines viability, CellTiter-Glo ATP luminescence, 48-72 h; max response: hits give low values
How it was run: as §1

MCC-13 = assay: qHTS assay to identify novel small-molecules to repurpose for Merkel cell carcinoma treatment (AID 1296009); details: MCC and control cell lines, CellTiter-Glo viability, 72 h; series mostly up to 46 µM; note: potency is the fitted concentration of half-maximal effect
How it was run: (§2)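 Cells were treated for 72 hr at 37 degree celsius with compounds in 8- or 11-point dose response. Viability was read by CellTiter-Glo luminescence, normalized to no-cell (cytotoxicity) and DMSO controls.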

MCC-26 = assay: as above; details: MCC and control cell lines, CellTiter-Glo viability, 72 h; series mostly up to 46 µM
How it was run: as §2

MKL-1 = assay: as above; details: MCC and control cell lines, CellTiter-Glo viability, 72 h; series mostly up to 46 µM
How it was run: as §2

MKL-2 = assay: as above; details: MCC and control cell lines, CellTiter-Glo viability, 72 h; series mostly up to 46 µM
How it was run: as §2

KB-3-1 = assay: Cytotoxic Profiling of Annotated Libraries Using Quantitative High-Throughput Screening (AID 1296008); details: Five cell lines viability, CellTiter-Glo ATP luminescence, 48-72 h; max response: hits give low values; note: potency is the fitted concentration of half-maximal effect
How it was run: as §1

HACAT [2] = assay: qHTS assay to identify novel small-molecules to repurpose for Merkel cell carcinoma treatment (AID 1296009); details: MCC and control cell lines, CellTiter-Glo viability, 72 h; at 44.8 µM (top of the series) unless noted; note: potency is the fitted concentration of half-maximal effect
How it was run: as §2

PAD = assay: qHTS profiling for inhibitors of Plasmodium falciparum proliferation (AID 504749); details: P. falciparum in erythrocytes, SYBR Green DNA, 72 h; series mostly up to 28.7 µM
How it was run: (§3)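 P. falciparum-infected erythrocytes (0.3% parasitemia, 2.5% hematocrit) incubated with compound 72 h at 37 C, 5% CO2. Parasite DNA detected by SYBR Green after lysis, overnight at room temperature; normalised to 0.29 uM artemisinin and DMSO.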

PC15 = assay: as above; details: P. falciparum in erythrocytes, SYBR Green DNA, 72 h; series mostly up to 28.7 µM
How it was run: as §3

PC26 = assay: as above; details: P. falciparum in erythrocytes, SYBR Green DNA, 72 h; series mostly up to 28.7 µM
How it was run: as §3

PC49 = assay: as above; details: P. falciparum in erythrocytes, SYBR Green DNA, 72 h; series mostly up to 28.7 µM
How it was run: as §3

SC27B = assay: as above; details: P. falciparum in erythrocytes, SYBR Green DNA, 72 h; series mostly up to 28.7 µM
How it was run: as §3

TAB109 = assay: as above; details: P. falciparum in erythrocytes, SYBR Green DNA, 72 h; series mostly up to 28.7 µM
How it was run: as §3

TAB113 = assay: as above; details: P. falciparum in erythrocytes, SYBR Green DNA, 72 h; series mostly up to 28.7 µM
How it was run: as §3

TAB165 = assay: as above; details: P. falciparum in erythrocytes, SYBR Green DNA, 72 h; series mostly up to 28.7 µM
How it was run: as §3

W2 = assay: as above; details: P. falciparum in erythrocytes, SYBR Green DNA, 72 h; series mostly up to 28.7 µM
How it was run: as §3

HEK293T = assay: qHTS assay to identify novel small-molecules to repurpose for Merkel cell carcinoma treatment (AID 1296009); details: MCC and control cell lines, CellTiter-Glo viability, 72 h; at 44.8 µM (top of the series); note: potency is the fitted concentration of half-maximal effect
How it was run: as §2
Note: nearly all actives have a fitted effect of over 60% in size.

## O=C1NC(=O)C(=Cc2ccc3c(c2)OC(F)(F)O3)S1
CRL-7250
  max response: -15.6%
HEK293
  max response: -24.8%
HaCat [1]
  max response: -0.402%
NIH3T3
  max response: -19.2%
MCC-13
  Potency: inactive
MCC-26
  Potency: inactive
MKL-1
  Potency: inactive
MKL-2
  Potency: inactive

## O=C1c2ccccc2-[n+]2ccc3c([nH]c4ccccc43)c21
CRL-7250
  Potency: 4.69 µM (active)
HEK293
  Potency: 2.64 µM (active)
HaCat [1]
  Potency: 1.32 µM (active)
KB-3-1
  Potency: 2.96 µM (active)
MCC-13
  Potency: 3.32 µM (active)
MCC-26
  Potency: 7.43 µM (active)
MKL-1
  Potency: 1.05 µM (active)
MKL-2
  Potency: 3.32 µM (active)

## COc1cccc(-c2cc(=O)c3ccccc3o2)c1N
CRL-7250
  max response: -6.48%
HEK293
  max response: -10.3%
HaCat [1]
  max response: -7.74%
KB-3-1
  max response: -0.147%
MCC-13
  Potency: inactive
MCC-26
  Potency: inactive
MKL-1
  Potency: inactive
MKL-2
  Potency: inactive

## O=C(O)CCC1CCC(c2cc(F)ccc2F)(S(=O)(=O)c2ccc(Cl)cc2)CC1 (centres undefined)
CRL-7250
  outcome: inactive
HEK293
  max response: -15.1%
HaCat [1]
  outcome: inactive
KB-3-1
  outcome: inactive
HACAT [2]
  outcome: inactive
MCC-13
  Potency: inactive
MCC-26
  Potency: inactive
MKL-1
  Potency: inactive

## O=C(Nc1cccc(Br)c1)c1cccc(S(=O)(=O)N2CCCCCC2)c1
CRL-7250
  Potency: 23.1 µM (active)
HEK293
  Potency: 13.2 µM (active) and 9.2 µM (active)
HaCat [1]
  max response: 4.06% and -1.39%
NIH3T3
  max response: -21.3%
MCC-13
  Potency: inactive
MCC-26
  Potency: inactive
MKL-1
  Potency: inactive
MKL-2
  Potency: inactive

## CO[C@H]1C[C@@H]2CC[C@@H](C)[C@@](O)(O2)C(=O)C(=O)N2CCCC[C@@H]2C(=O)O[C@H]([C@H](C)C[C@@H]2CC[C@H](OCCO)[C@H](OC)C2)CC(=O)[C@H](C)C=C(C)[C@@H](O)[C@@H](OC)C(=O)[C@H](C)C[C@H](C)C=CC=CC=C1C
CRL-7250
  max response: -75.3%
HEK293
  Potency: 0.0017 µM (active)
HaCat [1]
  max response: -15.8%
NIH3T3
  Potency: 8.33 µM (active)
MCC-13
  Potency: inactive
MKL-2
  Potency: inactive

## Clc1ccc(-c2nc3sccn3c2C=NOCc2ccc(Cl)c(Cl)c2)cc1
CRL-7250
  max response: -8.97%
HEK293
  max response: -1.21%
HaCat [1]
  outcome: inactive
KB-3-1
  max response: -5.79%
HACAT [2]
  outcome: inactive
MCC-13
  Potency: inactive
MCC-26
  Potency: inactive
MKL-1
  Potency: inactive
MKL-2
  Potency: inactive

## Cc1ccc(/C=N/NC(=O)c2ccccc2Oc2ccccc2)o1
CRL-7250
  max response: -0.512%
HEK293
  Potency: 20.9 µM (active)
HaCat [1]
  max response: -2.81%
NIH3T3
  max response: -19%
MCC-13
  Potency: inactive
MCC-26
  Potency: inactive
MKL-1
  Potency: inactive
MKL-2
  Potency: inactive

## Oc1ccc(C2CCN(c3ccnc4ccccc34)CC2)cc1O
CRL-7250
  Potency: 4.69 µM (active)
HEK293
  Potency: 13.2 µM (active)
HaCat [1]
  max response: -4.14%
NIH3T3
  max response: -5.13%
MCC-13
  Potency: inactive

## COc1ccc(-c2nc(N3CCOCC3)c3sc(CN(C)c4ncc(C(=O)NO)cn4)cc3n2)cn1
CRL-7250
  Potency: 0.059 µM (active)
HEK293
  Potency: 0.0166 µM (active)
HaCat [1]
  Potency: 0.148 µM (active)
KB-3-1
  Potency: 0.0264 µM (active)
MCC-13
  Potency: 0.0662 µM (active)
MCC-26
  Potency: 0.0526 µM (active)

## COc1ccc2cccc(CCNC(C)=O)c2c1
CRL-7250
  max response: -2.32%
HEK293
  max response: 4.38%
HaCat [1]
  max response: -1.39%
KB-3-1
  max response: 2.52%
MCC-13
  Potency: inactive
MKL-1
  Potency: inactive
MKL-2
  Potency: inactive

## CCOC(CN1C(=O)[C@](CC(=O)Nc2ccc(C)cc2)(NC(=O)Nc2ccc(C)cc2)c2ccccc21)OCC
CRL-7250
  max response: 2.73%
HEK293
  max response: -3.95%
HaCat [1]
  max response: -19.2%
KB-3-1
  max response: -11%
MCC-13
  Potency: inactive
MCC-26
  Potency: inactive
MKL-1
  Potency: inactive

## CCN(CC)CCOC(=O)c1ccc(N)cc1
PAD
  outcome: inactive
PC15
  outcome: inactive
PC26
  Potency: inactive
PC49
  outcome: inactive
SC27B
  Potency: inactive
TAB109
  outcome: inactive
TAB113
  Potency: inactive
TAB165
  Potency: inactive
W2
  Potency: inactive
CRL-7250
  max response: -12%
HEK293
  outcome: inactive
HaCat [1]
  outcome: inactive
KB-3-1
  max response: 14%
HACAT [2]
  outcome: inactive
HEK293T
  outcome: inactive
MCC-13
  Potency: inactive
MCC-26
  Potency: inactive
MKL-1
  Potency: inactive
MKL-2
  Potency: inactive

## O=C(NCCN1CCOCC1)c1ccc(Cl)cc1
PAD
  outcome: inactive
PC15
  outcome: inactive
PC26
  Potency: inactive
PC49
  outcome: inactive
SC27B
  Potency: inactive
TAB109
  outcome: inactive
TAB113
  Potency: inactive
TAB165
  Potency: inactive
W2
  Potency: inactive
CRL-7250
  max response: 0.679%
HEK293
  max response: -0.241%
HaCat [1]
  max response: -12.4%
KB-3-1
  max response: 3.6% and -22.2%
MCC-13
  Potency: inactive
MCC-26
  Potency: inactive
MKL-1
  Potency: inactive
MKL-2
  Potency: inactive
